Results reported in PubChem BioAssay (Tox21).
Results filed as inconclusive are left out. Where a call stands in place of a potency, no number is given. The source made the active and inactive calls. Unless noted, calls follow the shape of the dose curve; as a rule, active = well fitted curve in the direction sought with a large enough effect in the repeat runs; inconclusive = weak or mixed curves; inactive = no such curve, though single readings can be large; an effect the other way counts as inactive or inconclusive.

Assays:
[1] = qHTS assay to identify small molecule agonists of the RXR signaling pathway - cell viability counter screen (AID 1159529); also: series mostly up to about 77 µM; nearly all actives have a fitted effect of over 50% in size
In short: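 Luminescence from CellTiter-Glo (30 min, RT) measured viability in the same wells as the beta-lactamase reporter readout. Cells: GeneBLAzer RXR-alpha HEK 293T, 2% charcoal-stripped FBS. Compound exposure 16 hr, 37 C.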

[2] = qHTS assay to identify small molecule antagonists of the retinoid acid receptor (RAR) signaling pathway - cell viability counter screen (AID 1159551); also: nearly all actives have a fitted effect of over 35% in size
In short: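 C3RL4 RARE-luciferase cells, 1,000/well, incubated overnight, then dosed with compound plus 1 uM retinol (final). After 6 hr at 37 C, viability read by CellTiter-Glo ATP luminescence following 30 min at room temperature.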

[3] = qHTS assay to identify small molecule antagonists of the estrogen related receptor (ERR) signaling pathway from Tox21 library - cell viability counter screen (AID 1224834); also: nearly all actives have a fitted effect of over 30% in size; also: potency is read from the fitted curve at half-maximal effect
In short: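 ERR reporter cells, 2,000 per well, rested 6 h, then exposed to compound in DMSO for 17.5 hours at 37 C. Viability read as fluorescence after 30 min with CellTiter-Fluor.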

[4] = molecular target: Luciferin 4-monooxygenase (Photinus pyralis) (UniProt P08659); assay: qHTS assay to identify small molecule inhibitors of firefly luciferase (AID 1224835); also: nearly all actives have a fitted effect of over 25% in size; also: potency is read from the fitted curve at half-maximal effect
Chain of Luciferin 4-monooxygenase (Photinus pyralis) (P08659 whole entry, looked up): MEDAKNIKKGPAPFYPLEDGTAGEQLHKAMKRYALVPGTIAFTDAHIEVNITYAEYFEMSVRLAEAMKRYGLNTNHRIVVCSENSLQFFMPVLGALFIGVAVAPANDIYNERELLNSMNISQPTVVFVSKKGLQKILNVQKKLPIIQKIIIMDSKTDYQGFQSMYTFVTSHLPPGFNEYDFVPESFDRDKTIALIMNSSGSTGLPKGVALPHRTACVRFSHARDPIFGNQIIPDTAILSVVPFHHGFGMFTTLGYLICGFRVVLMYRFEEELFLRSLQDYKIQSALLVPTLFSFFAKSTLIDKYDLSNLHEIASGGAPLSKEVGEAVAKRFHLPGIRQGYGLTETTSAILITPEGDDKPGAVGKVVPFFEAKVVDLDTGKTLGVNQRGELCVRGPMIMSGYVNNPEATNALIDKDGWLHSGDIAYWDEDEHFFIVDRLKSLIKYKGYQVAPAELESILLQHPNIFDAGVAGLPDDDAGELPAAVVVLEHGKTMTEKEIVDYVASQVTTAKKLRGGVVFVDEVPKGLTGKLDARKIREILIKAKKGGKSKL
In short: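 Inhibition of purified Photinus luciferase is measured by luminescence. Substrate levels (D-luciferin, ATP) sit at their KM values. Each compound is tested in a concentration series.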

[5] = qHTS assay to identify small molecule agonists of the constitutive androstane receptor (CAR) signaling pathway - cell viability counter screen (AID 1224836); also: nearly all actives have a fitted effect of over 45% in size; also: potency is read from the fitted curve at half-maximal effect
In short: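 Viability read-out: CellTiter-Fluor fluorescence after 23 h compound exposure at 37 C/5% CO2 in double-stable HepG2-CYP2B6-hCAR cells, with PK11195 present at 0.75 uM final; compounds tested in 15-point titration.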

[6] = molecular target: Nuclear receptor subfamily 1 group I member 3 (Homo sapiens) (UniProt Q14994); assay: qHTS assay to identify small molecule agonists of the constitutive androstane receptor (CAR) signaling pathway (AID 1224839); also: nearly all actives have a fitted effect of over 15% in size; also: potency is read from the fitted curve at half-maximal effect
Chain of Nuclear receptor subfamily 1 group I member 3 (Homo sapiens) (Q14994 whole entry, looked up): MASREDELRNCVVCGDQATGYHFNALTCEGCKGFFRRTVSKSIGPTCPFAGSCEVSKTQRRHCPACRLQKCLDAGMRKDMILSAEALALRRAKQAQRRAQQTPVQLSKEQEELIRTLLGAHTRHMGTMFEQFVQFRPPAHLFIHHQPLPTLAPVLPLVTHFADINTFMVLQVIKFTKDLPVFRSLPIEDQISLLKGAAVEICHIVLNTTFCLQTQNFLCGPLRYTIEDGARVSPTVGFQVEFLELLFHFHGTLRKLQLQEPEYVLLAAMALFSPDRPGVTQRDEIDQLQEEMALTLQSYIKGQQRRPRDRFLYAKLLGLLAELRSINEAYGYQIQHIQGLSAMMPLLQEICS
In short: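 Luminescence read-out (ONE-Glo, 30 min, room temperature) from double-stable HepG2-CYP2B6-hCAR cells exposed 24 h to 15-point compound series in presence of 0.75 uM PK11195 final.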

[7] = qHTS assay to identify small molecule antagonists of the estrogen related receptor signaling pathway with the pleiotropic PPARgamma coactivator (PGC) from Tox21 10K library - cell viability counter screen (AID 1224840; active = well fitted cell-killing curve with a large enough effect in the repeat runs, not every such curve was filed as active; also: nearly all actives have a fitted effect of over 40% in size; also: potency is read from the fitted curve at half-maximal effect)
In short: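 PGC/ERR cells (2,000/well) plated 6 h, then compound-treated for 17.5 h at 37 C. Viability measured by CellTiter-Fluor fluorescence after 30 min at 37 C, multiplexed with the pathway assay.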

[8] = molecular target: Nuclear receptor subfamily 1 group I member 3 (Homo sapiens) (UniProt Q14994); assay: qHTS assay to identify small molecule antagonists of the constitutive androstane receptor (CAR) signaling pathway (AID 1224838); also: nearly all actives have a fitted effect of over 40% in size
In short: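 HepG2 cells stably carrying hCAR and a CYP2B6-2.2kb luciferase reporter, seeded 4 hrs before compound (15 concentrations). Stimulated with 50 nM CITCO for 24 hr at 37 C. ONE-Glo luminescence read after 30 min at room temperature.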

[9] = qHTS assay to identify small molecule antagonists of the constitutive androstane receptor (CAR) signaling pathway - cell viability counter screen (AID 1224837); also: nearly all actives have a fitted effect of over 45% in size; also: potency is read from the fitted curve at half-maximal effect
In short: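 HepG2 cells stably carrying hCAR and CYP2B6-2.2kb reporter, stimulated with 50 nM CITCO and compounds at 15 concentrations for 23 h at 37 C. Viability measured by CellTiter-Fluor fluorescence.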

[10] = qHTS assay to identify small molecule antagonists of the retinoic acid receptor (RAR) signaling pathway (AID 1159552; also: nearly all actives have a fitted effect of over 50% in size; also: potency is read from the fitted curve at half-maximal effect)
In short: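 Luminescence from a RARE luciferase reporter in C3RL4 cells served as read-out. Cells received compounds together with 1 uM final retinol and incubated 6 hr at 37 C before detection reagent was added for 30 min at room temperature.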

[11] = qHTS assay to identify small molecule agonists of the estrogen related receptor signaling pathway with the pleiotropic PPARgamma coactivator (PGC) from Tox21 10K library (AID 1224842); also: nearly all actives have a fitted effect of over 15% in size
In short: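 Luminescence from One-Glo (30 min, room temperature) measured after PGC/ERR cells had 18 h at 37 C with pinned compound (23 nL in DMSO). Cells had been seeded at 2,000 per well and pre-incubated 6 h.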

[12] = qHTS assay to identify small molecule antagonists of the estrogen related receptor (ERR) signaling pathway - cell viability counter screen (AID 1224818); also: series mostly up to about 46 µM
In short: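 ERR cells, 2,000 per well, compound added after 6 h and incubated 17.5 h at 37 C. Viability read by CellTiter-Fluor fluorescence after a further 30 min at 37 C.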

[13] = qHTS assay to identify small molecule antagonists of the estrogen related receptor signaling pathway with the pleiotropic PPARgamma coactivator (PGC) cell viability counter screen (AID 1224822; also: series mostly up to about 46 µM)
In short: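 PGC/ERR cells rested 6 h, then compound-treated 17.5 h at 37 C. CellTiter-Fluor added for 30 min at 37 C, viability measured by fluorescence intensity.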

[14] = qHTS assay to identify small molecule antagonists of the estrogen related receptor signaling pathway with the pleiotropic PPARgamma coactivator (PGC) from Tox21 10K library (AID 1224841; call rule not given here; also: actives are mostly falling curves and most rising ones were filed inactive; nearly all actives have a fitted effect of over 50% in size; also: potency is read from the fitted curve at half-maximal effect)
In short: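 PGC/ERR cell line, 2,000 cells/well, pre-incubated 6 hours at 37 C, then exposed to compounds for 18 hours at 37 C; luciferase read with One-Glo luminescence after 30 min at room temperature.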

[15] = qHTS assay to identify small molecule agonists of the retinoic acid receptor (RAR) signaling pathway (AID 1159553); also: potency is read from the fitted curve at half-maximal effect
In short: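 C3RL4 RARE-luciferase cells were seeded at 1,000/well and grown overnight at 37 C, then exposed to compounds for 6 hr at 37 C, 5% CO2. Luciferase reagent was added and luminescence was read after 30 min at room temperature.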

| Compound | Potency [1] | Potency [2] | Potency [3] | Potency [4] | Potency [5] | Potency [6] | Potency [7] | Potency [8] | Potency [9] | Potency [10] | Potency [11] | outcome [12] | outcome [13] | Potency [14] | Potency [15] |
| --- | --- | --- | --- | --- | --- | --- | --- | --- | --- | --- | --- | --- | --- | --- | --- |
| CCCCCc1ccco1 | inactive | inactive | inactive | inactive | inactive | inactive | inactive | – | – | – | – | – | – | – | – |
| CC1=C2[C@@H]([C@H](C)CC[C@H]2/C=C(\C)C(=O)O)[C@H](O)C1 | inactive | inactive | inactive | inactive | inactive | inactive | inactive | inactive | – | – | – | – | – | – | – |
| O=C(O)c1cccc(C[C@@H]2COc3ccc(OCc4nc5cc(F)ccc5s4)cc3[C@@H]2O)c1 | inactive | inactive | inactive | inactive | inactive | inactive | inactive | inactive | inactive | – | – | – | – | – | – |
| CC/C=C\C/C=C\C/C=C\CCCCCCCC(=O)OCC | – | inactive | – | inactive | inactive | – | – | – | inactive | inactive | inactive | – | – | – | – |
| Nc1cccc2c(N)cccc12 | – | inactive | – | 39.9 µM (active) | 24.3 µM (active) | 24.3 µM (active) | – | inactive | 24.3 µM (active) | inactive | – | inactive | inactive | – | – |
| CCCCCCCC/C=C/C(=O)O | inactive | inactive | inactive | inactive | inactive | – | inactive | – | inactive | – | – | – | – | – | – |
| O=C(O)CCCc1c[nH]c2ccccc12 | inactive | inactive | inactive | inactive | inactive | – | inactive | – | inactive | – | inactive | – | – | inactive | – |
| OCC(CO)n1cnc(-c2ccc(F)cc2)c1-c1ccnc(Oc2ccccc2)n1 | inactive | inactive | inactive | inactive | inactive | inactive | inactive | inactive | inactive | – | inactive | – | – | – | – |
| COc1cc(C(C)=O)ccc1OCCCN1CCC(c2noc3cc(F)ccc23)CC1 | inactive | inactive | – | – | – | inactive | inactive | inactive | inactive | – | – | – | – | – | – |
| CC(C)(O)c1coc(S(=O)(=O)NC(=O)Nc2c3c(cc4c2CCC4)CCC3)c1 | – | inactive | inactive | – | inactive | inactive | inactive | inactive | inactive | inactive | – | – | – | – | – |
| O=[N+]([O-])C1(Br)COCOC1 | – | – | – | 25.2 µM (active) | – | inactive | – | – | inactive | 43.3 µM (active) | inactive | – | – | inactive | – |
| CCCc1nc2c(C)cc(-c3nc4ccccc4n3C)cc2n1Cc1ccc(-c2ccccc2C(=O)O)cc1 | – | inactive | – | 13.8 µM (active) | inactive | inactive | inactive | inactive | inactive | inactive | – | – | – | – | inactive |
| Nc1ccc(NC(=O)c2ccc(N)cc2)cc1 | – | inactive | inactive | 40 µM (active) | inactive | inactive | inactive | inactive | inactive | inactive | inactive | – | – | inactive | – |
| CO[C@@H]1[C@@H](OC)[C@H](C)[C@@](O)(CC(=O)O)O[C@H]1[C@H](C)[C@H]1O[C@@]2(CC[C@@](C)([C@H]3CC[C@@](C)([C@@H]4O[C@@H]([C@H]5O[C@](C)(O)[C@H](C)C[C@@H]5C)C[C@@H]4OC4C[C@H](OC)[C@@H](OC)[C@H](C)O4)O3)O2)C[C@H](O)[C@H]1C (stereo partly specified) | – | – | 0.944 µM (active) | inactive | 5.31 µM (active) | – | 0.75 µM (active) | – | 4.73 µM (active) | – | – | – | – | – | – |
| CCCCCCCCCCCCCC(=O)OCC(O)CO (stereo unspecified) | – | inactive | inactive | inactive | inactive | inactive | inactive | – | inactive | inactive | inactive | – | – | inactive | – |
| CCCCC[C@H](O)/C=C/[C@H]1[C@H](O)CC(=O)[C@@H]1C/C=C\CCCC(=O)O | inactive | inactive | inactive | inactive | inactive | inactive | inactive | inactive | inactive | – | – | – | – | – | inactive |
| COc1cc(NC(C)CCCN)c2ncccc2c1 (stereo unspecified) | inactive | inactive | inactive | – | inactive | inactive | inactive | inactive | – | – | inactive | – | – | – | inactive |
| COc1ccc(-n2nc(C(F)F)cc2-c2ccc(S(C)=O)cc2)cc1 (stereo unspecified) | inactive | inactive | inactive | inactive | inactive | – | inactive | – | – | – | – | – | – | – | inactive |
| O=C(/C=C/c1ccc([N+](=O)[O-])cc1)c1ccccc1 | – | inactive | 54.6 µM (active) | 1.13 µM (active) | 61.3 µM (active) | – | 54.6 µM (active) | – | 68.7 µM (active) | inactive | – | – | – | – | 30.7 µM (active) |
| CC[C@H]1OC(=O)[C@H](C)[C@@H](O[C@H]2C[C@@](C)(OC)[C@@H](O)[C@H](C)O2)[C@H](C)[C@@H](O[C@@H]2O[C@H](C)C[C@H](N(C)C)[C@H]2O)[C@](C)(O)C[C@@H](C)CN(C)[C@H](C)[C@@H](O)[C@]1(C)O | – | inactive | inactive | inactive | inactive | inactive | inactive | inactive | inactive | – | – | – | – | – | inactive |
| CC(C)C(O)C(C)(C)CO (stereo unspecified) | inactive | – | 0.631 µM (active) | – | – | inactive | – | – | – | 5.01 µM (active) | inactive | – | – | 1.78 µM (active) | – |
| CCCCCCCC(=O)Oc1c(Br)cc(C#N)cc1Br | – | inactive | – | – | inactive | inactive | inactive | inactive | – | – | inactive | – | – | 43.1 µM (active) | – |
